Measured values: PubChem BioAssay AID1626 (SRMLSC, 2009)
About 2,000 (0.91%) of roughly 220,000 compounds were called active. Another 2% or so got no clear call; they are omitted. Not all results are given here. Measured potencies and affinities stand elsewhere. Unmarked numbers belong to inactive results. Cut-off read from the data, not from the text of the source: inconclusive = inhibition above about 80% without an active follow-up result; inactive = below that; test concentration not stated here.

assay: M. tuberculosis H37Rv growth inhibitors, H37Rv strain (AID 1626); details: hits give high values, concentration not given here;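 note: bacteria incubated seven days before Alamar blue readout; 0% = bacteria only wells and 100% = bacteria with antibiotic wells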

Structure (SMILES) | inhibition
O=C(COC(=O)c1cncc(Br)c1)NC1CCCCC1 | 0.66%
Cn1cc(/C=N\NC(=O)C2COc3ccccc3O2)c2ccccc21 (stereo unspecified) | 11.9%
c1cncc(-c2nc(-c3ccco3)cs2)c1 | 2.43%
Cc1ccc(S(=O)(=O)NC(=O)Nc2cc(C)ccc2F)cc1 | -4.28%
Cc1ccc(S(=O)(=O)Nc2nc(-c3ccc(F)cc3)cs2)cc1 | -5.33%
COc1ccccc1N1CCN(C(=O)c2ccc(CN3CCOCC3)cc2)CC1 | 4.65%
c1ccc(-c2nc(-c3cccnc3)n[nH]2)cc1 | 4.63%
Nc1n[nH]c(-c2cccc([N+](=O)[O-])c2)n1 | 2.42%
CCCOc1cccc(C2/C(=C(/O)c3ccc(OC)cc3)C(=O)C(=O)N2CCN(C)C)c1 (stereo unspecified) | -1.44%
Cc1ccc(NC(=S)NCCSc2ccc(Cl)cc2)c(C)c1 | 17.1%
COc1cc(CNCc2ccccn2)ccc1OCc1ccc(Cl)cc1 | 31.7%
COc1cc(CNCc2ccccn2)ccc1OCc1ccccc1Cl | 61%
COc1cc(CNCc2ccccn2)ccc1OCc1cccc(Cl)c1 | 28.4%
COc1cc(CNCc2ccccn2)ccc1OCc1c(Cl)cccc1Cl | 56.6%
Cc1nnc(NC(=O)NCN2C(=O)C3C4C=CC(C4)C3C2=O)s1 (stereo unspecified) | -8.61%
CCN(CC)P(=O)(Oc1ccccc1)Oc1ccccc1 | 7.92%
C#CCOCCOCCOCCNc1nc(N2CCN(C(=O)[C@H](C(C)C)n3cc(CCO)nn3)CC2)nc(N2CCN(C(=O)[C@H]([C@@H](C)CC)n3cc(CCCCN)nn3)CC2)n1 | 1.48%
Cc1cccc2nc(-c3cccc(NC(=O)Cc4ccccc4)c3)cn12 | 10.1%
c1cncc(CSc2nnc3ccc(-c4ccco4)nn23)c1 | -0.26%
Cc1ccc(NC(=O)CSc2nnnn2C)cc1S(=O)(=O)N(C)C | -2.13%
Nc1nc(SCC(=O)Nc2ccc(Br)cc2F)n[nH]1 | 0.13%

Structure (SMILES) | inhibition
O=C(CSc1ncn[nH]1)Nc1ccc([N+](=O)[O-])cc1Br | 10.6%
CN(C)CCCCOc1ccc(Br)cc1Cl | 6.22%
N#Cc1c(N)nc(SCC(=O)OCc2ccccc2)c(C#N)c1-c1ccco1 | 74%
CC(=O)CSc1nc(N)c(C#N)c(-c2cccs2)c1C#N | -7.14%
CC(C)OC(=O)CSc1nc(N)c(C#N)c(-c2ccco2)c1C#N | 53.1%
CCCCOc1ccc(-c2c(C#N)c(N)nc(SCC(N)=O)c2C#N)cc1 | -5.04%
CCOC(=O)CC(=O)CSc1nc(N)c(C#N)c(-c2ccc(F)cc2)c1C#N | -2.96%
CCOC(=O)CC(=O)CSc1nc(N)c(C#N)c(-c2ccc(Cl)cc2)c1C#N | -8.64%
CCCCOC(=O)CSc1nc(N)c(C#N)c(-c2ccc(OCC)cc2)c1C#N | 57.9%
CC(C)OC(=O)CSc1nc(N)c(C#N)c(-c2cccs2)c1C#N | 40.9%
Cc1ccc(-n2c(O)c(C=NCCN3CCOCC3)c(=O)[nH]c2=O)cc1 | 2.96%
CCCc1nnc(NC(=O)Nc2ccc(OC)cc2)s1 | -1.18%
COc1ccc(S(=O)(=O)N2CCOCC2)cc1Cl | 5.97%
Cc1ccc(N2C(=O)NC(=O)/C(=C/c3cnn(-c4ccc(C)cc4)c3)C2=O)cc1 | 79.9%
CCCN1C(=O)c2cc(C(=O)Nc3ccc(OC)c(OC)c3)ccc2C1Nc1ccc(OC)c(OC)c1 (stereo unspecified) | 4.17%
CCn1cc(C(=O)N2CCCCC2)c2ccccc21 | -0.75%
Cn1c(=O)oc2cc(S(=O)(=O)N3CCC4(CC3)OCCO4)ccc21 | -6.19%
O=C(CSc1nnc(-c2ccncc2)n1Cc1ccco1)OC1CCCCC1 | 0.38%
CCC(C)(C)n1nnnc1C(c1ccncc1)N1CCN(c2cccc(OC)c2)CC1 (stereo unspecified) | -11.7%
Cc1nc(SCC(=O)NCc2ccco2)c2c3c(sc2n1)CCCC3 | -8.98%
Cc1cc(NC(=O)CSc2nc(C(C)C)nc3sc(C)c(C)c23)no1 | -4.44%

Structure (SMILES) | inhibition
Cc1cc(NC(=O)CSc2nc(C3CC3)nc3sc4c(c23)CCC(C)C4)no1 (stereo unspecified) | -2.86%
Cc1cc(NC(=O)CSc2nc(C(C)C)nc3c2c(=O)n(C)c(=O)n3C)no1 | -4.22%
COc1ccccc1/C=C/C(=O)NCC(=O)N/N=C/c1ccccc1[N+](=O)[O-] | -1.7%
CN(C)S(=O)(=O)c1ccc(C(=O)OCC(=O)Nc2sc3c(c2C#N)CCCCC3)cc1 | -0.67%
CC(C)(C)c1ccc(-c2noc(-c3ccc4c(c3)CCO4)n2)cc1 | 10.1%
Nc1c(N(CCO)C(=O)COc2ccc(Cl)cc2)c(=O)[nH]c(=O)n1Cc1ccccc1 | -6.77%
Cc1ccc(Nc2nc(N)c([N+](=O)[O-])c(N3CCC(C)CC3)n2)cc1C | 10.8%
O=c1cc(NCc2ccccc2)nc2ccccn12 | 4.08%
COc1ccc(NC(=O)CSc2ccccn2)cc1 | 7.31%
O=C(CSc1ccccn1)Nc1ccc(NC(=O)CSc2ccccn2)cc1 | -2.88%
COc1cccc(NC(=O)CSc2ccccn2)c1 | -1.36%
Cn1ccnc1SCC(=O)Nc1ccc2ccccc2c1 | 11.1%
COc1ccc(NC(=O)CSc2ccccn2)cc1OC | -4.19%
CC(=O)Nc1ccc(NC(=O)CSc2ccccn2)cc1 | 7.17%
O=C(CSc1ccccc1)Nc1ccncc1 | 0.82%
O=C(CSc1ccccn1)Nc1ccc2c(c1)C(=O)c1ccccc1C2=O | 2.78%
O=C(NCc1ccccn1)/C(=N/O)c1ccccc1 | 1.57%
COc1ccc(N2C(=O)NC(NC(=O)c3cccnc3)(C(F)(F)F)C2=O)cc1 (stereo unspecified) | -4.91%
Cc1nccc(-c2cc(-c3ccc(Cl)cc3Cl)no2)n1 | 0.59%
